Inconclusive results are not listed. Entries that show only a call come without a potency. Active and inactive are the calls of the source. Calls come from the whole dose curve; as a rule, active = well fitted cell-killing curve with a large enough effect; inconclusive = small, poorly fitted or top-dose-only effect, or effect the other way; inactive = no such curve, though single readings can be large or run the other way.
Assay: Quantitative High-Throughput drug screen in 47 multiple myeloma cell lines against the NCATS MIPE library collection: U266_ATCC cell viability assay (AID 1919864); note: nearly all actives have a fitted effect of over 35% in size
Details: U266 myeloma viability, CellTiter-Glo ATP luminescence, 48 h; series mostly up to 45.8 µM
Method in brief: (§1)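 Inhibition of viability over 48 h was scored by ATP content (CellTiter-Glo) in 500-cell wells. Zero and full viability were defined by media-only and DMSO-only wells.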
In the case of CC(=O)NC(C)c1ccc(Oc2ccc(OC(C)C)cc2)cc1 (stereo not given), the Potency is reported as “inactive”. In the case of O=c1[nH]c(-c2ccc(C(F)(F)F)cc2)nc2c1CSCC2, the Potency is reported as 18.7 µM (active). For COCCNCCCn1c(C(=O)CF)c(-c2ccc(C)cc2)c2c(N)ncnc21, the Potency was “inactive”. With Nc1nc2ccc(OC(F)(F)F)cc2s1 the Potency was “inactive”. For Cc1cc2c(F)c(Oc3ncnn4cc(OC[C@@H](C)O)c(C)c34)ccc2[nH]1, the Potency was 23.5 µM (active). In the case of NCCc1ccc(O)c(O)c1, the Potency is reported as 23.5 µM (active). In the case of CCCCCCCc1ccc(CCc2cccc(O)c2C(=O)O)cc1, the Potency is reported as “inactive”. In the case of NS(=O)(=O)c1cc2c(cc1Cl)NC=NS2(=O)=O, the Potency is reported as “inactive”. For CCCn1c(=O)c2[nH]c(C34CC5CC3C[C@@H](C5)C4)nc2n(CCC)c1=O, the Potency was “inactive”. For O=C1CCc2cc(OCCCCc3nnnn3C3CCCCC3)ccc2N1, the Potency was “inactive”. With COc1cc2c(cc1OC)CN(CCc1ccc(NC(=O)c3cccc4c(=O)c5cccc(OC)c5[nH]c34)cc1)CC2 the Potency was 9.35 µM (active). For CN(C)c1ccc(C2Nc3ccc4ccccc4c3C3=C2C(=O)CC(C)(C)C3)cc1Br (stereo not given), the Potency was “inactive”. In the case of Cn1cnc([N+](=O)[O-])c1Sc1ncnc2nc[nH]c12, the Potency is reported as 10.5 µM (active). In the case of Cn1c(=O)c(F)c(Nc2ccc(I)cc2F)c2c(=O)n(C[C@@H](O)CO)cnc21, the Potency is reported as 9.35 µM (active). In the case of NNCCc1ccccc1, the Potency is reported as 8.33 µM (active). In the case of O=c1[nH]cnc2[nH]ncc12, the Potency is reported as “inactive”. With CCc1ccc(CCOc2ccc(CC3SC(=O)NC3=O)cc2)nc1 (stereo not given) the Potency was “inactive”.

Assay: Quantitative High-Throughput drug screen in 47 multiple myeloma cell lines against the NCATS MIPE library collection: XG6_PLB cell viability assay (AID 1919865); note: nearly all actives have a fitted effect of over 40% in size
Details: XG6 myeloma viability, CellTiter-Glo ATP luminescence, 48 h; series mostly up to 45.8 µM
Method in brief: as §1
With N=c1nc(N2CCCCC2)cc(N)n1O the Potency was 23.5 µM (active). For COc1ccc(-c2oc3cc(OC)ccc3c2C(=O)c2ccc(C#N)cc2)cc1, the Potency was 3.32 µM (active). For CCC(C)N(C)C(=O)c1cc2ccccc2c(-c2ccccc2Cl)n1 (stereo not given), the Potency was 8.33 µM (active). For NC(N)=NC(=O)c1nc(Cl)c(N)nc1N, the Potency was 7.43 µM (active). With Nc1nc2ccc(OC(F)(F)F)cc2s1 the Potency was “inactive”. For OC(CN1CCC(Cc2ccc(F)cc2)CC1)c1ccc(Cl)cc1 (stereo not given), the Potency was “inactive”. For Cc1cc2c(F)c(Oc3ncnn4cc(OC[C@@H](C)O)c(C)c34)ccc2[nH]1, the Potency was 0.743 µM (active). With Nc1nccc(-c2ccc3noc(-c4ccc(Cl)cc4)c3c2)n1 the Potency was 2.64 µM (active). With CC(C)(C)NCC(O)c1ccc(O)c(CO)c1 (stereo not given) the Potency was “inactive”. For CCN(c1ccccc1)c1cc(NC)[n+](C)c(C)n1, the Potency was “inactive”. With CNC[C@H](O)c1cccc(O)c1 the Potency was “inactive”. With COCC(=O)NCC=Cc1ccc2ncnc(Nc3ccc(Oc4ccc(C)nc4)c(C)c3)c2c1 the Potency was 16.6 µM (active). For NC[C@H](O)c1ccc(O)c(O)c1, the Potency was “inactive”. In the case of Cc1csc(NC(=O)c2sc3nc4c(c(C(F)(F)F)c3c2N)CCC4)n1, the Potency is reported as “inactive”. With Cc1cc(Nc2nc(N[C@@H](C)c3ncc(F)cn3)ncc2Cl)n[nH]1 the Potency was 2.96 µM (active). For Cc1cnc(Nc2ccc(OCCN3CCCC3)cc2)nc1Nc1cccc(S(=O)(=O)NC(C)(C)C)c1, the Potency was “inactive”. In the case of NC(=O)c1ccc(-c2nc(-c3ccc4c(c3)OCO4)c(-c3ccccn3)[nH]2)cc1, the Potency is reported as “inactive”. In the case of CCOc1ccn(-c2ccc(F)cc2)c(=O)c1C(=O)Nc1ccc(Oc2ccnc(N)c2Cl)c(F)c1, the Potency is reported as 11.8 µM (active). With NNCCc1ccccc1 the Potency was “inactive”. In the case of Nc1ncnc2nc(-c3ccc(N4CCOCC4)nc3)cc(-c3cccc(Br)c3)c12, the Potency is reported as 10.5 µM (active). With CC(C)NCC(O)COc1ccc(COCCOC(C)C)cc1 (stereo not given) the Potency was “inactive”.

Assay: Quantitative High-Throughput drug screen in 47 multiple myeloma cell lines against the NCATS MIPE library collection: XG1_PLB cell viability assay (AID 1919866); note: nearly all actives have a fitted effect of over 35% in size
Details: CellTiter-Glo ATP, 48 h; series mostly up to 45.8 µM
Method in brief: as §1
With N=c1nc(N2CCCCC2)cc(N)n1O the Potency was 26.4 µM (active). For COc1ccc(-c2oc3cc(OC)ccc3c2C(=O)c2ccc(C#N)cc2)cc1, the Potency was 8.33 µM (active). With CC(=O)NC(C)c1ccc(Oc2ccc(OC(C)C)cc2)cc1 (stereo not given) the Potency was 16.6 µM (active). In the case of O=c1[nH]c(-c2ccc(C(F)(F)F)cc2)nc2c1CSCC2, the Potency is reported as “inactive”. With CCC(C)N(C)C(=O)c1cc2ccccc2c(-c2ccccc2Cl)n1 (stereo not given) the Potency was 5.26 µM (active). In the case of NC(N)=NC(=O)c1nc(Cl)c(N)nc1N, the Potency is reported as 8.33 µM (active). For OC(CN1CCC(Cc2ccc(F)cc2)CC1)c1ccc(Cl)cc1 (stereo not given), the Potency was “inactive”. For Nc1nccc(-c2ccc3noc(-c4ccc(Cl)cc4)c3c2)n1, the Potency was 3.72 µM (active). With CC(C)(C)NCC(O)c1ccc(O)c(CO)c1 (stereo not given) the Potency was “inactive”. For CCN(c1ccccc1)c1cc(NC)[n+](C)c(C)n1, the Potency was “inactive”. With CNC[C@H](O)c1cccc(O)c1 the Potency was “inactive”. For COCC(=O)NCC=Cc1ccc2ncnc(Nc3ccc(Oc4ccc(C)nc4)c(C)c3)c2c1, the Potency was 20.9 µM (active). In the case of NC[C@H](O)c1ccc(O)c(O)c1, the Potency is reported as “inactive”. In the case of Cc1csc(NC(=O)c2sc3nc4c(c(C(F)(F)F)c3c2N)CCC4)n1, the Potency is reported as 2.35 µM (active). In the case of Cc1cc(Nc2nc(N[C@@H](C)c3ncc(F)cn3)ncc2Cl)n[nH]1, the Potency is reported as 2.64 µM (active). For Cc1cnc(Nc2ccc(OCCN3CCCC3)cc2)nc1Nc1cccc(S(=O)(=O)NC(C)(C)C)c1, the Potency was 0.469 µM (active). With Cn1cnc([N+](=O)[O-])c1Sc1ncnc2nc[nH]c12 the Potency was 5.26 µM (active). With Cn1c(=O)c(F)c(Nc2ccc(I)cc2F)c2c(=O)n(C[C@@H](O)CO)cnc21 the Potency was “inactive”. For CCOc1ccn(-c2ccc(F)cc2)c(=O)c1C(=O)Nc1ccc(Oc2ccnc(N)c2Cl)c(F)c1, the Potency was 3.32 µM (active). With O=c1[nH]cnc2[nH]ncc12 the Potency was “inactive”. For Nc1ncnc2nc(-c3ccc(N4CCOCC4)nc3)cc(-c3cccc(Br)c3)c12, the Potency was 16.6 µM (active). In the case of CC(C)NCC(O)COc1ccc(COCCOC(C)C)cc1 (stereo not given), the Potency is reported as “inactive”.

Source: PubChem BioAssay (NCATS)
Potency is the fitted concentration of half-maximal effect.
